From PubChem BioAssay
LRH-1 inv ag: inverse agonists of human LRH-1 (NR5A2) | HEK293T StAR-luciferase reporter, LRH-1 transfected, 24 h | AID 602396 | inhibition, % at 3.6 µM | 360,000 compounds, 0.13% hits;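 active means inhibition above the mean inhibition of all tested compounds plus 3 SD, cut at about 73% in these data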;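 further: 0% = DMSO wells and 100% = reporter-only cells lacking LRH-1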
NR2F2 inh: NR2F2 (human) inhibition, primary screen | P24468 | HEK293T NGFI-A luciferase reporter, luminescence | inhibition, % at 8.6 µM | 370,000 compounds, 0.7% hits;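 active means inhibition above a per-plate cutoff, mean inhibition of test wells between control levels plus 3 SD, cut at about 38% in these data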;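 further: cells cotransfected with COUP-TFII expression vector driving the NGFI-A reporter; 0% = median of COUP-TF2 test wells and 100% = reporter-only cells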
NCOA3 inh: inhibitors of human steroid receptor coactivator 3 (SRC3) | Q9Y6Q9 | HEK293 GAL4-SRC3 luciferase reporter, luminescence | inhibition, % at 3.6 µM | 360,000 compounds, 0.17% hits;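 active means inhibition above a per-campaign cutoff, the mean of all compounds plus 3 SD, cut at about 60% in these data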;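 further: 0% = DMSO-treated cells and 100% = gossypol-treated cells at 36 µM; higher means less SRC3-driven luciferase light from the GAL4 reporter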
GalR3 antag: human GalR3 antagonism; O60755; HEK293 GalR3-CNG cAMP membrane potential fluorescence; galR3 body fused to GalR1 C-terminus; inhibition, % at 3 µM; 360,000 compounds, 0.44% hits; AID 651719;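 active means inhibition above the screen-wide average plus 3 SD, cut at about 13% in these data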;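 further: forskolin and galanin both at EC90 stimulate the cells; cAMP rise reported by CNG channel membrane potential dye signal; 0% = forskolin plus galanin with DMSO and 100% = forskolin alone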
Target sequence (O60755 1-299 limits assumed): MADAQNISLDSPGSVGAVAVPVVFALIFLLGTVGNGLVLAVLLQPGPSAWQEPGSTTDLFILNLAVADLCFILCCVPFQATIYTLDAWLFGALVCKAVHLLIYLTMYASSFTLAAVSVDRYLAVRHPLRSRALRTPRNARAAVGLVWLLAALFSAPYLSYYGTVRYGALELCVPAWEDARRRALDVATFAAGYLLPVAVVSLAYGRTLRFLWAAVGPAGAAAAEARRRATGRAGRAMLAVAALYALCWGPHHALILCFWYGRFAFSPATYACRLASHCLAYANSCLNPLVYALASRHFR
SRC1 inh: inhibits human SRC1 coactivator | Q15788 | HEK293 GAL4-SRC1 luciferase reporter, luminescence | inhibition, % at 3.6 µM | 360,000 compounds, 0.12% hits | AID 588354;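 active means inhibition above the campaign mean plus 3 SD, with each screening campaign given its own cutoff, cut at about 60% in these data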;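 further: 0% = DMSO treated cells and 100% = gossypol at 36 µM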
SRC2 inh: inhibits human steroid receptor coactivator 2 | Q15596 | HEK293 GAL4-SRC2 luciferase reporter, luminescence | inhibition, % at 9 µM | 370,000 compounds, 0.17% hits | AID 651957;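 active means inhibition above the mean inhibition of all tested compounds plus 3 SD, set per campaign, cut at about 52% in these data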;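 further: 0% = DMSO treated cells and 100% = cells given Gossypol at 36 µM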
Starred values were filed as active, the others as inactive; x = no result shown. Only some compounds are listed: those with a hit (about 1.1% of all), similar ones and a draw of the others.

SMILES	LRH-1 inv ag	NR2F2 inh	NCOA3 inh	GalR3 antag	SRC1 inh	SRC2 inh
COc1cccc(/C=N/Nc2ncnc3scc(-c4ccccc4)c23)c1O	98*	-6	88*	-9	85*	28
CCOCC(=O)Nc1nc2ccc(C)cc2s1	-106	-40	-55	-6	-113	-83
Cc1ccc(NCCN(C)C)c2c(=O)c3cc(O)ccc3sc12	43	-94	59	-7	64*	-69
O=C(Nc1ccc(-c2nc3ccccc3o2)cc1)c1cc(-n2cnnc2)ccc1Cl	17	34	-4	-8	12	5
Cc1ccccc1C(=O)N[C@@H](CC(C)C)C(=O)N1CCC[C@H]1C(=O)NCc1ccccc1	x	-9	x	-6	x	-21
CC(=O)N1CCc2cc(S(=O)(=O)NCCCN3CCCCC3)ccc21	0	4	-18	-5	24	-16
CNC(=O)CCc1nc(-c2ccc(C(C)(C)C)cc2)no1	-89	-14	-69	5	-78	2
C/C(=N\Nc1nc2ccccc2[nH]1)c1ccccn1	84*	-43	79*	-7	75*	-59
CCCOc1ccc(C(=O)N2CCC(Oc3cccnc3)CC2)cc1	x	9	x	x	x	20
CCOC(=O)[C@]12CCCCC/C=C\1N(Cc1ccc(OC)cc1)C(=O)[C@H]2CC(=O)NCCCOC	x	4	x	x	x	-21
O=C(CSc1nnc(-c2ccccc2)n1Cc1ccco1)Nc1ccc(Oc2ccccc2)cc1	x	16	x	x	x	-10
Cc1cc(-c2nnc3n2N=C(c2ccc(-c4ccccc4)cc2)CS3)n[nH]1	16	-17	-16	-3	-2	-21
CCC(=O)Nc1ccc(N2CCN(C(=O)c3ccccc3C)CC2)cc1	-1	5	7	-6	-33	4
Cc1ncc(C)c2c([N+](=O)[O-])cccc12	8	0	18	-4	11	-15
CCC1(O)C(=O)OCc2c1cc1n(c2=O)Cc2cc3cc(O)ccc3nc2-1 (stereo not drawn)	92*	35	78*	-4	51	34
O=C1C=CC2(O[C@H](c3ccccc3)[C@@H](c3ccccc3)O2)[C@H](Sc2ccccc2O)C1	31	87*	-79	16*	-131	37
OCC1OC(n2ccc3c2ncn2ncnc32)C(O)C1O (stereo not drawn)	65	15	53	-7	62*	37
COc1ccc(-n2c(C(C)n3nc(C)c([N+](=O)[O-])c3C)n[nH]c2=S)cc1 (stereo not drawn)	-4	-2	12	-1	13	-2
C=CC[n+]1ccc(/C=C2\C=Cc3cc(C)ccc3N2CC)c2ccccc21	86*	x	73*	x	51	x
CCOC(=O)C(C(C)=O)c1c(Br)c(O)c(O)c2c(C(=O)c3ccc(C)cc3)coc12 (stereo not drawn)	67	31	80*	-4	59	-1
Cc1cc(/C=c2/sc3nc4ccccc4n3c2=O)c(C)n1-c1ccccn1	79*	101*	90*	-6	88*	79*
CCN(CC)C(=O)CC[C@H]1CC[C@]2(CCCN(C(=O)c3cccnc3)C2)O1	x	7	x	x	x	-11
S=c1nc(Cc2ccc(Cl)cc2)[nH]c2ccccc12	13	8	5	13*	1	12
c1ccc(CN2CCN(c3ncnc4c3[nH]c3ccccc34)CC2)cc1	37	74*	35	60*	-1	20
COc1cc(C)c(Br)cc1S(=O)(=O)NCc1cccs1	-8	-13	2	-4	6	37
SMILES	LRH-1 inv ag	NR2F2 inh	NCOA3 inh	GalR3 antag	SRC1 inh	SRC2 inh
COc1ccc(C(C(=O)NC2CCCCC2)N(C(=O)CCl)c2cccc(Cl)c2)cc1 (stereo not drawn)	16	-8	69*	-3	17	16
CN1OC[C@@H]2CN3C(=Nc4cc(C(F)(F)F)cc(C(F)(F)F)c4)Sc4ccccc4[C@@H]3C[C@@H]21	x	-3	x	-7	x	-8
CC(C)=CC(O)C/C(C)=C/COc1ccc2ccc(=O)oc2c1 (stereo not drawn)	85*	18	63*	4	46	-15
C=CCN=C1NC(c2ccccc2C(F)(F)F)C(C(=O)OC)=C(C)N1Cc1ccc(C(F)(F)F)cc1 (stereo not drawn)	x	8	x	-3	x	3
O=C(O)CCSc1nnc(-c2ccc3c(c2)OCO3)o1	-1	27	11	-1	16	70*
O=c1c2c(n3cnnc3n1-c1ccccc1)-c1ccccc1CC21CCCC1	21	13	1	0	10	26
CN(Cc1cnc2nc(N)nc(N)c2n1)c1ccc(C(=O)NC(CCC(=O)O)C(=O)O)cc1 (stereo not drawn)	79*	-6	83*	1	78*	4
O=C(Nc1ccc(N2CCCCC2)cc1)c1ccccn1	60	x	71*	x	64*	x
COC(=O)N1C[C@H](OCc2ccccc2)[C@H]2C[C@@H]1c1ccccc1O2	x	4	x	-2	x	5
C[C@H]1[C@@H](N(C)C)CC[C@@]23CCCN2C(=O)CCC[C@@H]13	x	-14	x	x	x	x
O=C(c1ccccc1)c1nn(-c2ccccc2)c(=O)cc1C(F)(F)F	2	17	12	0	-12	-15
CCCCC(=O)NC(c1ccc(Cl)cc1)c1ccc2cccnc2c1O (stereo not drawn)	84*	-9	50	-10	44	18
CN(C)CC1CCC/C(=C\c2ccc(OC(=O)c3ccc(Cl)cc3)cc2)C1=O (stereo not drawn)	53	-9	51	-6	67*	-21
C(=Cc1cccnc1)c1ccncc1	6	6	12	-5	21	11
CCOC(=O)c1c(C=O)c(C)n(Cc2ccc(Cl)cc2)c1C	3	3	21	-7	2	16
Cc1ccc(N(Cc2cc(=O)[nH]c3ccccc23)C(=O)CCl)c(C)c1	60	8	42	-10	27	69*
COC(=O)c1cc(O)cc(OC)c1Oc1cc(C)cc(O)c1C(=O)O	59	5	68*	-7	58	-18
O=C(O)CCSCC(=O)c1ccc2c(c1)OCCO2	8	34	22	0	11	56*
COc1cc(/C=N/NC(=Nc2ccc(C)cc2)c2nc3ccccc3s2)ccc1O	-14	28	85*	-2	84*	25
O=C(NCC(c1ccccc1)c1ccccc1)[C@H](Cc1ccccc1)NC1(C(=O)NC2CCCCC2)CCOCC1	x	27	x	x	x	x
CN1CCN(c2ncnc3scc(-c4ccccc4Cl)c23)CC1	35	24	63*	-9	45	31
COc1ccc2[nH]c3c(NCCCOC(C)C)ncnc3c2c1	-116	-26	-69	-3	-81	-49
O=C(Nc1cccc(S(=O)(=O)N2CCCCC2)c1)c1ccc(Cl)nc1	13	29	9	-6	12	5
CC(C)(C)c1ccc(-c2cc(N)n[nH]2)cc1	-29	2	14	x	14	55*
